LEDGF integ inh: blocks HIV-1 LEDGF/p75-dependent DNA integration. TR-FRET IN-LEDGF/p75 DNA integration, Eu/Cy5. AID 743269. 0.64% of 370,000 active. inhibition, % at 3.7 µM;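 active means inhibition above the screen-wide mean plus 3 SD, cut at about 13% in these data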;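 further: signal is the Cy5 over europium emission ratio at 671 and 618 nm; 0% = plate median of compound wells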
Rin1 Abl inh: inhibitors of human Rin1-Abl protein interaction | P00519+Q13671 | TR-FRET Rin1/Abl binding, biochemical | inhibition, % at 7.35 µM | 0.4% of 360,000 active | AID 588664; in the data active means inhibition above about 5%, passing the limit was not always enough
MBD2 inh: MBD2-methylated oligo binding inhibition; TR-FRET, MBD2 binding to methylated oligonucleotide; inhibition, % at 4.4 µM; 0.31% of 370,000 active; AID 686964; in the data active means inhibition above about 13%
KLK7 zymogen act: activates the human kallikrein-7 zymogen; activation, % at 7 µM; AID 652039; purified proKLK7, EDANS-DABCYL substrate fluorescence; 100% is mature enzyme control, 0% vehicle; 0.9% of 370,000 active; P49862;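 active means activation above the mean of all tested compounds plus 3 SD, computed per campaign excluding outliers beyond control limits, cut at about 13% in these data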
UHRF1 binding: blocks human UHRF1 binding to methylated DNA; UHRF1 binding to methylated oligo, TR-FRET; AID 687016; 0.75% of 370,000 active; inhibition, % at 4.4 µM; in the data active means inhibition above about 21%;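 further: UHRF1 SRA domain binding a hemimethylated CpG hairpin DNA probe; 0% = median of test compound wells and 100% = reference inhibitor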
Target sequence (Q96T88 whole entry, looked up, the tested form may be a part): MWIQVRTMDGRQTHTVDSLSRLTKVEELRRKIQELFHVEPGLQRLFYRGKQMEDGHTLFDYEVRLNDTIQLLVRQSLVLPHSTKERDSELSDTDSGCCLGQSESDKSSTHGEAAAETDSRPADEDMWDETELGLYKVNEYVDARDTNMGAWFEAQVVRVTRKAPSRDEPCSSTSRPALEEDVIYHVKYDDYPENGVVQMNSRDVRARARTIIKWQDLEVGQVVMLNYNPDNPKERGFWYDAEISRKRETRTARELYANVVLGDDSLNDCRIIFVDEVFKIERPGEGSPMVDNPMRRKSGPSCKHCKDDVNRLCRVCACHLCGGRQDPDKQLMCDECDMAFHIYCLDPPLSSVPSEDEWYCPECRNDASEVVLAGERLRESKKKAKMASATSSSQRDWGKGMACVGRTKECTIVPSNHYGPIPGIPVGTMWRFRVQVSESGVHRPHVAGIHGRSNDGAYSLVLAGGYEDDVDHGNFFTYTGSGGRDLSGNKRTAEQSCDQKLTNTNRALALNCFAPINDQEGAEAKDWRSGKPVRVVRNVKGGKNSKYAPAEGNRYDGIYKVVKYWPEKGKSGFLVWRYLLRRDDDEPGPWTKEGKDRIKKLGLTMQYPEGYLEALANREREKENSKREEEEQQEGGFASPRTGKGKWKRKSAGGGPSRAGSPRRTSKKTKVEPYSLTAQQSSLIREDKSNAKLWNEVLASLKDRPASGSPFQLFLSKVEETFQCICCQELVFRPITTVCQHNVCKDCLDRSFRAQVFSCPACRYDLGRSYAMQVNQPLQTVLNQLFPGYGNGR
Neddylation inh: blocks human cullin neddylation. P61081+Q13564. AID 651699. TR-FRET cullin neddylation, biochemical. 0.58% of 360,000 active. calls only at 25 µM; in the data active means inhibition above about 36%
KLK7 act conf: proKLK7 activation, confirmation; shares compounds with KLK7 zymogen act; purified proKLK7, EDANS-DABCYL substrate fluorescence; scaled: vehicle 0, mature enzyme 100; activation, % at 7 µM; 68% of 3,200 active;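 active means activation, as change over the incubation, above the mean of all tested compounds plus 3 SD, cut at about 13% in these data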
EDANS-DABCYL int: optically interferes with EDANS-DABCYL signal, flagging KLK7 hits; shares compounds with KLK7 zymogen act; EDANS-DABCYL substrate fluorescence interference, no enzyme, 4 h; solvent 0%, active enzyme control 100%; activation, % at 7 µM; 80% of 3,200 active;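 active means activation above the all-compound mean plus 3 SD, ignoring values outside control-based bounds, cut at about 4.8% in these data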;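 further: value is the 4 h activation minus the activation read at time zero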
Numbers without * were called inactive; i = inactive; nt = no result given. The list is not random: actives were taken first. Their share in the collection is about 3.1%.

SMILES	LEDGF integ inh	Rin1 Abl inh	MBD2 inh	KLK7 zymogen act	UHRF1 binding	Neddylation inh	KLK7 act conf	EDANS-DABCYL int
COc1cc2c(cc1OC)C(C1C(=O)CCCC1=O)N(C(=O)CCl)CC2 (configuration not stated)	0.6	-1.9	-3.2	190.9*	0.5	nt	6.4	9.2*
CCc1cc2c(=O)c(Oc3ccccc3)c(C)oc2cc1O	1.6	-1.5	-2.2	55.1*	-1.8	nt	65.3*	77.6*
COc1cc2c(OC)cccc2cc1C(=O)O	-0.1	0.8	-2.0	17.5*	0.7	nt	11.0	8.5*
C[C@]12c3[nH]c4cc(-c5ccco5)ccc4c3CCN1C(=O)[C@@H](CC(=O)NCCN1CCOCC1)C[C@@H]2C(=O)N1CCCCC1	0.4	-2.1	-2.1	134.3*	-1.8	nt	62.6*	60.6*
COCCNc1nc2ccccc2n1CC(=O)c1ccc(OC)c(OC)c1	-3.4	3.1	-1.8	0.2	1.4	i	nt	nt
CCN(CC)CCN(Cc1cc2ccc(C)c(C)c2[nH]c1=O)C(=S)NCc1ccco1	-3.8	-0.7	-0.4	0.8	4.2	i	nt	nt
COc1ccc(C(=O)N[C@H](C(=O)NCCCSc2ccccc2)C(C)C)cc1	6.5	0.5	-0.4	0.6	0.5	i	nt	nt
Cc1oc2c(c(C)cc3oc(=O)c(CC(=O)NCCCO)c(C)c32)c1C	-1.2	-5.5	3.0	-8.8	-5.2	i	nt	nt
Cc1ccc2c(c1)c1c(n2CC(O)Cn2c(C)nc3ccccc32)C(=O)CCC1 (configuration not stated)	1.3	-1.5	0.5	-8.0	0.3	nt	nt	nt
CN(C)c1ccc(NC(=O)CCN2CCN(c3ccccn3)CC2)cc1	2.9	2.1	2.9	0.1	1.9	i	nt	nt
O=C1c2ccc3c4c(ccc(c24)C(=O)N1NC(=O)C(F)(F)F)CC3	3.2	-2.4	-3.4	1.9	-6.9	i	nt	nt
C[C@H](CO)N1C[C@H](C)[C@@H](CN(C)S(=O)(=O)c2cccs2)Oc2c(NC(=O)C3CC3)cccc2C1=O	-0.7	4.5	-1.5	-0.7	-0.8	i	nt	nt
COc1ccc(C(=O)NCCNC(=O)c2cc(OCC(F)(F)F)ccc2OCC(F)(F)F)cc1	1.2	-1.1	4.7	-0.4	1.9	i	nt	nt
COC[C@@H]1CCCN1c1cccc2c1S(=O)(=O)N1CC[C@H](C1)O2	1.8	nt	-3.0	0.1	-0.8	nt	nt	nt
COc1ccc(N(CC(=O)Nc2cccc(C(=O)O)c2)S(=O)(=O)c2c(C)noc2C)cc1	3.1	0.5	-0.8	16.6*	1.1	i	-0.5	-0.3
O=C(CNC(=O)c1ccc(Br)cc1)NCc1cccnc1	-4.3	1.3	-0.2	-0.1	2.4	i	nt	nt
O=C(N1CCOCC1)N1CCCN(C(=O)N2CCOCC2)CC1	-3.7	-2.0	7.6	-0.7	6.9	i	nt	nt
COc1ccc(-c2c(C)oc3c(CN4CCCCC4C)c(O)ccc3c2=O)cc1OC (configuration not stated)	-1.8	-0.2	4.0	5.0	2.4	nt	nt	nt
CCOC(=O)C1CCN(C(=O)Nc2ccc3nccnc3c2)CC1	-0.5	-1.4	3.0	14.2*	-3.7	nt	71.4*	70.8*
CCN1CCC(CNCc2cn(-c3ccc(OC)cc3)nc2-c2ccccc2Cl)C1 (configuration not stated)	-2.3	-3.3	-3.6	-0.2	2.9	i	nt	nt
COc1ccc(C(Nc2ccccn2)c2c(NC(=O)c3ccco3)sc(C)c2C)cc1OC (configuration not stated)	3.1	-4.7	-1.6	0.7	-0.2	i	nt	nt
C=CCNC(=O)CSc1ncc2c(n1)-c1c(csc1SC)CC2	3.3	-8.9	-3.3	46.4*	4.0	nt	59.0*	68.8*
COc1cc2c(cc1OC)CN(Cc1cc(=O)n3c(-c4ccccc4)csc3n1)CC2	2.5	-1.0	-5.6	32.8*	-4.4	nt	-16.0	-9.8
Oc1c(Cl)c(Cl)c2ncccc2c1Cl	-5.9	2.1	-11.6	2.6	-3.1	i	nt	nt
CC(C)(C)OC(=O)N1Cc2ccccc2C[C@H]1C(=O)NCC(=O)NC1CCCC1	-7.7	-0.9	-3.4	-0.4	2.7	i	nt	nt
SMILES	LEDGF integ inh	Rin1 Abl inh	MBD2 inh	KLK7 zymogen act	UHRF1 binding	Neddylation inh	KLK7 act conf	EDANS-DABCYL int
CCCCC(=O)N(C)c1c(CC)nc2c(OCC(=O)c3ccc(Cl)cc3Cl)cccn12	3.2	-2.2	0.6	1.1	-0.6	i	nt	nt
CN(C)CCNc1oc(-c2cccc(Cl)c2)nc1C#N	1.5	-0.9	1.2	59.0*	0.2	nt	31.3*	33.6*
CCN(CC)c1ccc(S(=O)(=O)N2CCOCC2)cc1NC(=O)COC(=O)/C=C/c1ccccc1	3.6	-3.8	-7.3	-0.3	-1.3	i	nt	nt
Cc1onc(-c2ccccc2Cl)c1C(=O)NC(=S)Nc1ccccc1C(N)=O	3.2	0.8	4.7	12.8*	14.6	i	8.0	9.1*
CCCCn1nc(C(=O)Oc2ccc3c(C)cc(=O)oc3c2)c2ccccc2c1=O	0.1	2.4	-1.3	45.4*	-1.0	nt	64.0*	69.0*
CN(C(=O)c1ccc(NC(=O)Cc2ccc(NC(=O)C3CCCN(C(=O)C4CCCCC4)C3)cc2)cc1)C1CC1 (configuration not stated)	2.4	5.5	7.2	0.9	3.9	i	nt	nt
CCCCC(=O)N1CCC(NS(=O)(=O)c2ccc3c(c2)CCN3C(C)=O)CC1	-4.0	nt	5.7	0.1	3.0	nt	nt	nt
CC(=O)N1c2ccc(S(=O)(=O)NCC3CCC(C(=O)Nc4cccc(C)n4)CC3)cc2CC1C (configuration not stated)	1.0	4.1	-1.9	-0.5	7.3	i	nt	nt
N#Cc1c(C(F)(F)F)cc(-c2cccc(Cl)c2)[nH]c1=O	5.3	-1.3	-3.4	20.5*	-1.3	nt	50.5*	48.1*
O=c1cc(-c2ccc(O)cc2)oc2ccccc12	-3.7	-2.7	0.5	-0.1	-13.3	nt	nt	nt
CC(C)CN(C(=O)c1ccc(=O)n(C)n1)c1nc2ccccc2s1	-0.5	2.2	0.2	0.2	-3.4	i	nt	nt
Cc1cccc(-n2nc3c(c2NC(=O)c2ccco2)CSC3)c1C	28.8*	-1.1	1.3	0.6	6.2	i	nt	nt
CC(=O)Nc1cccc(NC(=O)C2CCCN2C(=O)Nc2cccc(C)c2)c1 (configuration not stated)	-2.1	1.2	1.6	0.0	-5.5	i	nt	nt
CCCCCC(=O)Nc1c(-c2ccc(OC)cc2)c(=O)c2ccccc2n1C	-1.1	0.9	-5.1	16.9*	0.1	nt	2.6	0.7
O=C1C2C(c3ccccc3)=NN(c3ccccc3)C2C(=O)N1c1ccccc1 (configuration not stated)	-2.5	-0.1	5.2	14.5*	0.7	nt	13.2*	18.0*
CCCN1CCN(CCCNC(=S)Nc2ccc3nc(N4CCN(CC)CC4)cc(C)c3c2)CC1	3.3	-3.5	6.6	4.6	4.0	i	nt	nt
CS(=O)(=O)Nc1ccc(C(=O)Nc2ccc3ccccc3c2)cc1	-1.6	-0.2	-0.9	12.6*	-1.7	nt	0.6	0.7
CCOC(=O)/C(C#N)=C/c1c(N2CCN(Cc3ccc4c(c3)OCO4)CC2)nc2c(C)cccn2c1=O	-5.2	-7.9	-0.9	0.1	0.5	i	nt	nt
CCCN(CCC)CCNC(=O)CCC(=O)Nc1ccc2nc(N3CCN(C)CC3)cc(C)c2c1	-4.1	-7.0	6.7	25.2*	2.8	nt	120.3*	121.2*

Screening results as filed in PubChem.
